Results with a measured potency or affinity are listed apart. Results filed as inconclusive are left out. Activity calls are given as the source filed them.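 Rule for the calls: active = signal loss from cell killing with fitted potency at or below twice the top valid dose; inconclusive = flat drop of 30 to 70%, or unreliable curve fit; inactive = opposite direction, flat within 30%, or weaker potency.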
Test: viability loss in A549 lung cancer cells – cell-based, cherry-picks, 26 µM top dose, cytotoxicity control, dose response (AID 1053119)

For `C=C1C(=O)O[C@@H]2C[C@@H](C)[C@@H]3C=CC(=O)[C@@]3(C)[C@@H](O)[C@H]12`, the outcome was “inactive”.
